Screens (PubChem BioAssay)
AddAB inh – less growth of phage-infected E. coli with AddAB | E. coli expressing H. pylori AddAB, absorbance growth | inhibition, % at 11.9 µM | 330,000 compounds, 0.29% hits; in the data active = inhibition above about 12%
Tat export inh – E. coli Tat transport inhibition; 340,000 compounds, 0.036% hits; AID 488895; E. coli MC4100 TorA-mCherry Tat export, fluorescence; inhibition, % at 10 µM;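 active = mean replicate inhibition at least 50% and at least half of replicates individually reaching 50%; inconclusive = only one of the two criteria met; inactive = neither criterion met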;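 also: exported cargo escapes ClpAP degradation while cytoplasmic cargo is degraded and loses fluorescence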
E coli growth-1 – counter-screen for AddAB inhibitors: E. coli growth inhibition | inhibition, % at 11.9 µM | AID 449728 | 330,000 compounds, 0.27% hits | E. coli V3065 growth, OD600 absorbance, 18 h;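 active = inhibition above the campaign's mean inhibition across all tested compounds plus 3 SD, cut at about 9.9% in these data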;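 also: uninfected addAB+ strain grown without phage in ampicillin broth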
AI-2 QS modul – modulators of Vibrio harveyi AI-2 quorum sensing system; activity change, % at 7.5 µM; Vibrio harveyi JMH597 AI-2 luminescence/OD600 ratio, 9 h; hits give low values; strain lacks LuxN and CqsS sensors; 0 = neutral-control median; 300,000 compounds, 0.4% hits; AID 2094; in the data active = activity change below about -75%, passing the limit was not always enough; inconclusive = no clear call, values can overlap the other calls;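 also: luminescence divided by OD600 gain over 9 h not by final OD600 alone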
E coli growth-2 – E. coli growth inhibition; Escherichia coli growth, OD600, 23 h; hits give low values; OD600 absorbance (no concentration beside the values); 330,000 compounds, 0.21% hits; AID 1053175;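 active = OD600 absorbance below the run mean of sample wells minus 3.6 SD, in any replicate, cut at about 0.56 in these data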
phage Ecoli inh – E. coli growth loss with phage present; growth absorbance; inhibition, % at 11.9 µM; 360,000 compounds, 0.26% hits; in the data active = inhibition above about 11%
JMH597 growth – retest Vibrio harveyi JMH597 growth inhibition; 750 compounds, 1% hits; shares compounds with AI-2 QS modul; growth inhibition, % at 7.5 µM; OD600 absorbance, 9 h; lacks LuxN and CqsS sensors;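 active = every replicate shows growth inhibition above 50%; inconclusive = at least half, but not all, replicates pass that cutoff; inactive = fewer than half of replicates pass it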
BB721 lum counter – retest counter-screen: luminescence loss in constitutive-on quorum sensing strain BB721; shares compounds with AI-2 QS modul; inhibition, % at 7.5 µM; AID 2727; 750 compounds, 95% hits; Vibrio harveyi BB721 luminescence, 9 h;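 active = inhibition above about 80% in every replicate, not just on average, limit read from the data; inconclusive = at least half of replicates past the limit, but not all; inactive = fewer than half of replicates past the limit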
BB721 growth – retest: inhibitors of Vibrio harveyi BB721 growth; 750 compounds, 3% hits; growth inhibition, % at 7.5 µM; OD600 absorbance, 9 h; shares compounds with AI-2 QS modul;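 active = every replicate shows growth inhibition above 50%; inconclusive = at least half but not all replicates above 50% inhibition; inactive = under half of replicates above 50% inhibition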
JMH597 AI-2 mod – Vibrio harveyi AI-2 signaling luminescence modulation – JMH597 strain, confirmation; 750 compounds, 97% hits; shares compounds with AI-2 QS modul; Vibrio harveyi JMH597 AI-2 quorum sensing luminescence, 9 h; luxN and CqsS knockout, AI-2 only; inhibition, % at 7.5 µM;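 active = every replicate shows more than 75% inhibition of signal versus neutral control wells; inconclusive = half to three quarters of replicates exceed 75% inhibition; inactive = fewer than half of replicates exceed 75% inhibition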
Hits are given with their value; 0 = inactive; ? = inconclusive; - = no result shown. Rows were chosen to be rich in hits. Some 0.79% of all compounds tested hit in one or more screens of this group.

SMILES	AddAB inh	Tat export inh	E coli growth-1	AI-2 QS modul	E coli growth-2	phage Ecoli inh	JMH597 growth	BB721 lum counter	BB721 growth	JMH597 AI-2 mod
O=C(COC(=O)Cc1ccccc1F)Nc1ccc(SC(F)F)cc1	0	0	0	0	0	0	-	-	-	-
COc1cccc(C=NNC(=S)Nc2cccc(C(=O)O)c2)c1O	-	-	-	-	0	-	-	-	-	-
CC(C)CC(=O)/C=C/n1c(=S)oc2ccccc21	0	0	0	-86.2	0	0	0	92.5	0	93.1
O=C(CC1C(=O)N(Cc2ccccc2)CC1Cc1ccccc1)Nc1ccccc1 (configuration not stated)	-	-	-	-	0	-	-	-	-	-
Cc1cccc(OCCCC(=O)Nc2ccc3c(c2)OCO3)c1	0	0	0	0	0	0	-	-	-	-
CCN1C(=O)C2C(c3ccc(-c4cccc(Cl)c4)cc3)N3CCCC[C@@]3(C(=O)OC)C2C1=O (some centres not stated)	-	-	-	-	0	-	-	-	-	-
COC(=O)c1cccc(NC(=O)CN2C(=O)c3ccccc3C2=O)c1	0	0	0	-97	0	0	0	100	0	100
Cc1ccc(CNC(=O)Nc2cccs2)cc1	0	0	0	-82	0	0	0	95	0	95
O=C(CCc1ccccc1)Nc1ccc(S(=O)(=O)Nc2nccs2)cc1	0	0	0	-85	0	0	0	89	0	93
O=C(Cn1c(=O)oc2cc(S(=O)(=O)NCc3ccccc3)ccc21)NCc1ccco1	0	0	0	?	0	0	0	100	0	100
CN(C)S(=O)(=O)c1cccc(NC(=O)CSc2ncnc3ccccc23)c1	0	0	0	0	0	0	-	-	-	-
CCOC(=O)Oc1ccc2c(=O)c(Oc3cc(C)cc(C)c3)coc2c1	0	0	0	0	0	0	-	-	-	-
Cc1ccc(O)c(CNc2ccc(S(=O)(=O)Nc3nccs3)cc2)c1	0	0	0	-89	0	0	0	93	0	95
O=C1CC2c3c(cccc3CN1Cc1ccc(Br)cc1)CC(O)C2O (configuration not stated)	-	-	-	-	0	-	-	-	-	-
CCN(CC)c1ccc(NC(=S)NC(=O)Cc2ccccc2)cc1	0	0	0	0	0	0	-	-	-	-
CC(Cc1cccnc1)NC(=O)c1cc(COc2c(F)cccc2F)on1 (configuration not stated)	0	0	0	?	0	0	0	88	0	92
COc1ccc(CNC(=O)c2cc(-c3cc(C)ccc3O)n[nH]2)cc1	0	0	0	-79	0	0	0	?	0	84
O=C(Nc1ccc(Nc2ccccc2)cc1)c1ccccc1	0	-	0	-91	0	0	0	95	0	96
Cc1noc(C)c1S(=O)(=O)N(C)CC1Oc2ccc(NC(=O)Cc3ccccc3)cc2C(=O)N(C(C)CO)CC1C (configuration not stated)	-	-	-	-	0	-	-	-	-	-
Cc1ccc(S(=O)(=O)NC(=O)NCc2ccc(Cl)cc2)cc1	0	0	0	0	0	0	-	-	-	-
CCCOC(=O)c1ccc(NS(=O)(=O)c2cccs2)cc1	0	0	0	-85.8	0	0	0	89.1	0	99.0
CCN(c1ccccc1)S(=O)(=O)c1ccc(Oc2ccccc2C(C)=O)nc1	0	0	0	-	0	0	-	-	-	-
O=C(Cc1ccc(Cl)cc1)N/N=C/c1ccccc1	0	0	0	0	-	0	-	-	-	-
COc1ccc(Cc2nc(-c3ccccn3)no2)cc1	0	0	0	-88	0	0	0	95	0	96
Cn1c(=O)n(C)c2cc(NC(=O)CCl)ccc21	0	0	0	-88	0	0	0	87	0	89
SMILES	AddAB inh	Tat export inh	E coli growth-1	AI-2 QS modul	E coli growth-2	phage Ecoli inh	JMH597 growth	BB721 lum counter	BB721 growth	JMH597 AI-2 mod
CC(=NNC(=O)C(O)(c1ccccc1)c1ccccc1)c1ccc([N+](=O)[O-])o1	-	-	-	-	0	-	-	-	-	-
Cn1cccc1C=NN1CCN(Cc2cccc3ccccc23)CC1	-	-	-	-	0	-	-	-	-	-
Cc1ccccc1Nc1nc(N)nc(COc2ccc(C#N)cc2)n1	0	0	0	-83	-	0	0	93	0	96
COc1ccc(CNc2oc(-c3ccccc3)nc2C#N)cc1	0	0	0	-95	0	0	0	98	0	99
CCOc1ccc(C=NNC(=O)c2csc(C)c2C)c(OCC)c1	-	-	-	-	0	-	-	-	-	-
N#CC(=Cc1ccc(O)c(O)c1)C(=O)N1CCc2ccccc21	-	-	-	-	0	-	-	-	-	-
COc1ccc(S(=O)(=O)c2nnn(-c3cccc(Cl)c3)c2N)cc1	0	0	0	?	0	0	0	99	0	100
Fc1ccccc1CSc1nnc(-c2ccccc2)o1	0	0	0	-93	0	0	0	98	0	98
O=C(NCc1cccs1)Nc1ccc(Cl)cc1	0	0	0	?	0	0	0	94	60	91
Cc1ccccc1-c1nnc(SCc2ccccc2F)o1	0	0	0	-81	0	0	0	95	0	96
COc1cccc(C(=O)Oc2ccc(/C=N/Nc3ccc(C(=O)O)cc3)cc2OC)c1	0	0	0	0	-	0	-	-	-	-
O=C(CCNC(=O)c1ccco1)Nc1nc2ccccc2s1	-	0	-	-	0	0	-	-	-	-
Cc1ccccc1-c1ccc(=O)n(CC(=O)Nc2ccc(S(=O)(=O)N(C)C)cc2)n1	0	0	0	-87.0	0	0	0	92.8	0	96.5
O=C(O)c1ccc(N/N=C/c2ccc3c(c2)OCO3)cc1	0	0	0	-85	-	0	0	98	0	98
Cc1ccccc1-c1nnc(SCc2ccccc2)o1	0	0	0	-96	0	0	0	99	0	99
COc1ccc2nc(NNC(=O)C3COc4ccccc4O3)sc2c1 (configuration not stated)	0	0	0	-85	-	0	0	92	0	95
CN(C)S(=O)(=O)c1ccc(NC(=S)NC(=O)Cc2ccccc2)cc1	0	0	0	-86.1	0	0	0	0	0	0
Cc1cc(C)c(S(=O)(=O)N/N=C/c2ccc([N+](=O)[O-])o2)c(C)c1	-	0	-	0	-	0	-	-	-	-
COC(=O)c1cccc(NC(=O)Cn2nnc3ccccc32)c1	0	0	0	-84	0	0	0	90	0	93
COc1cccc(CNc2cnc3ccccc3c2)c1O	0	0	0	0	0	0	-	-	-	-
O=C(NN=Cc1ccsc1)c1cc(O)cc(O)c1	-	-	-	-	0	-	-	-	-	-
CCN(CC)S(=O)(=O)c1cccc(-c2n[nH]c(=S)n2N=Cc2ccc(OC(F)F)cc2)c1	-	-	-	-	0	-	-	-	-	-
O=C(CSc1ncccn1)Nc1ccc2c(c1)OCO2	0	0	0	-	0	0	-	-	-	-
